Data from PubChem BioAssay AID1565 (Sanford-Burnham Center for Chemical Genomics, 2009).
Screen size: about 290,000 compounds; about 3,200 (1.1%) were called active. For the sample, actives were picked, then their nearest neighbours and some compounds at random. A number with no mark means an inactive call. Rule as the data show it: active = inhibition above about 60%; inactive = the rest.

Target: Phosphoethanolamine/phosphocholine phosphatase (Homo sapiens) (UniProt Q8TCT1)
Assay: PubChem AID 1565
Conditions: recombinant PHOSPHO1, absorbance phosphatase assay; at 13.3 µM; hits give high values

Sequence of Phosphoethanolamine/phosphocholine phosphatase (Homo sapiens) (Q8TCT1 whole entry, looked up): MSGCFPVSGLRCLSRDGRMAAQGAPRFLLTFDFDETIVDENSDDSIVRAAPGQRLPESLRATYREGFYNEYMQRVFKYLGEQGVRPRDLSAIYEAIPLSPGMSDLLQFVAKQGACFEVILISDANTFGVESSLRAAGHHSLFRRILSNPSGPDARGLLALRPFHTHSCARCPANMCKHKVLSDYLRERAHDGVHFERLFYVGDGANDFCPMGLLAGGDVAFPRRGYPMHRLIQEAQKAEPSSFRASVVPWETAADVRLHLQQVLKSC

| Compound | inhibition |
| --- | --- |
| CN(C)c1cccc(C(=O)N2CCC(n3nccc3NC(=O)C3CCOC3)CC2)c1 (stereo not given) | 27.6% |
| c1ccc(CN2CCC(N=C3NN=C(c4ccc5c(c4)OCCO5)CS3)CC2)cc1 | 12.7% |
| CN1C/C(=C/c2cccs2)C(=O)/C(=C\c2cccs2)C1 | 16.1% |
| O=C(N/N=C\c1cccnc1)c1cc(-c2ccccc2)nc2c(Cl)cccc12 | 9% |
| OCCN1CCN(C(=S)c2ccc(-c3ccccc3)cc2)CC1 | 71.4% (active) |
| O=c1[nH]c(CSc2ncc(-c3ccc(F)cc3)n2Cc2ccco2)nc2ccccc12 | 67.4% (active) |
| CSc1ccc(/C=N\NC(=O)COc2ccc(Cl)cc2Br)cc1 | -15.7% |
| O=C(CSc1nc(C2CC2)nc2ccccc12)Nc1cccc(O)c1 | 15.1% |
| Cc1ccccc1Cn1c2ccccc2c2cnn(CC(=O)NCc3ccco3)c(=O)c21 | 60.8% (active) |
| Cc1ccc(C)c(NC(=S)NNC(=S)Nc2ccc(C(C)C)cc2)c1 | -6.1% |
| Cc1cccc(C)c1NC(=O)C(Cl)C(=O)c1ccccc1 (stereo not given) | 20% |
| O=C(Nc1cccc(NC(=O)N2CCN(c3ccccc3)CC2)c1)N1CCN(c2ccccc2)CC1 | 12.4% |
| Cc1cc(OCc2cc(C(=O)NCc3cc(C(C)C)no3)no2)cc(C)c1Cl | 22.6% |
| Cc1cccc(-n2nc3c(c2NC(=O)c2cc4ccccc4o2)CS(=O)(=O)C3)c1 | 12.5% |
| CCc1cccc(C)c1NS(=O)(=O)c1cc(Br)cnc1N | 35.5% |
| O=C(COC(=O)/C=C/c1cccs1)NC1CCCCC1 | 51% |
| O=C(CSc1nnc(-c2ccco2)n1CC1CCCO1)c1ccccc1 (stereo not given) | 69.4% (active) |
| CCNC(=O)CCc1nc(-c2ccc(C)cc2)no1 | 12.3% |
| CCOc1ccc(NC(=O)C(C)N2C(=O)c3ccccc3C2=O)cc1 (stereo not given) | 24.3% |
| Cc1cccnc1NC(=O)c1cccc(S(=O)(=O)N2CCN(c3ccc(F)cc3)CC2)c1 | 27% |
| CCOC(=O)c1c(NC(=O)CSc2nccc(=O)[nH]2)sc(C)c1C | 22.2% |
| CCN(CC(=O)NCc1cccs1)C(=O)c1cccc(S(=O)(=O)Nc2ccccc2OC)c1 | 60.6% (active) |
| O=C(CCN1C(=O)[C@@H]2Cc3ccccc3CN2C1=O)NCCc1ccccc1 | 38.2% |
| CCOc1ccc(/C=C2\SC(=S)N(NC(=O)c3ccncc3)C2=O)cc1OC | 23.7% |
| N#Cc1ccccc1S(=O)(=O)N1CCN(C(=O)c2cc(-c3ccccc3)nn2-c2ccccc2)CC1 | 14.5% |
